Screens as filed in PubChem BioAssay.
AMA1-RON2 inh – inhibitors of Plasmodium falciparum AMA1-RON2 interaction | AID 720542 | AlphaScreen AMA1-biotinylated RON2 peptide binding | Potency, µM (top dose mostly 58.2 µM), without a hit: at the highest dose activity change, negative = inhibition, usual class: inhibitors | 0.2% of 360,000 active;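 note: potency is the fitted concentration of half-maximal effect; 0% = vehicle wells and -100% = peptide control; nearly all actives have a fitted effect of over 45% in size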
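AMA1 (3D7) with his tag at 25 nM final met compounds first, then biotinylated RON2 peptide at 25 nM; detection used donor plus acceptor beads, 10 µg/mL apiece, read by AlphaScreen after 30 min at room temperature.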
AmpC no deterg – blocks E. coli AmpC beta-lactamase in detergent-free assay. 0.52% of 330,000 active. Potency, µM (top dose mostly 57.1 µM), for the others: at the top dose activity change, negative = inhibition, hits mostly inhibitors. AmpC nitrocefin hydrolysis, absorbance 480 nm, 0.0001% Triton. AID 485341;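 note: potency is the fitted concentration of half-maximal effect; plate controls were no compound for no effect and no enzyme for full effect; nearly all actives have a fitted effect of over 20% in size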
Target sequence (P00811 whole entry, looked up): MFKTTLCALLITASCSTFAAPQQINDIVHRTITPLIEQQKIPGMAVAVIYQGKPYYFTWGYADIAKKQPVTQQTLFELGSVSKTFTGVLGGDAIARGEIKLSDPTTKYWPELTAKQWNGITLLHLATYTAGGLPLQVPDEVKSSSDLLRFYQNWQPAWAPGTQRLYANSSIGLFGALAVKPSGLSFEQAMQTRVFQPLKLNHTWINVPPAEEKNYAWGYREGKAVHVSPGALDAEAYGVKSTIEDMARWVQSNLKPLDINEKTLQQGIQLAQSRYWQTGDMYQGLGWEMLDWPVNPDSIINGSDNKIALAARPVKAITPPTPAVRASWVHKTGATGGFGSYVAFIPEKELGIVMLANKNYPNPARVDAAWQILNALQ
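AmpC (5.3 nM in the dispensed reagent) in 20 mM phosphate pH 7.0 with 0.01% (detergent screen) or 0.0001% Triton X-100 was preincubated with compounds for 15 min at room temperature. Nitrocefin was then added from an 800 uM solution, and hydrolysis was followed at 480 nm.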
SARS PLP yeast – SARS-CoV PLP inhibition in yeast. 0.19% of 330,000 active. S. cerevisiae expressing SARS-CoV PLpro, growth rescue. Potency, µM (series often up to 32.9 µM), inactives show top-dose activity, positive = growth rescue, actives largely listed as activators; calls by dose curve; note: potency is the fitted concentration of half-maximal effect; 0% is about no effect; nearly all actives have a fitted effect of over 55% in size
CHX counter – affects cycloheximide protein synthesis inhibition readout, counter-screen; max response, %; 12% of 300,000 active; AID 2314; cell reporter, cycloheximide protein synthesis inhibition counterscreen; in the data active = max response mostly above about 13%, no sharp cut-off; inactive = mostly below about 14%; note: read at 38.3 µM for the half of the compounds with a filed dose; 0% is about no effect
AmpC detergent – blocks E. coli AmpC beta-lactamase in detergent assay. P00811. AmpC hydrolysis of nitrocefin, absorbance 480 nm, 0.01% Triton. Potency, µM (top dose mostly 114 µM), for the others: top-dose activity change, negative = inhibition, actives largely listed as inhibitors. 0.041% of 370,000 active. AID 485294;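 note: potency is the fitted concentration of half-maximal effect; 0% = no-compound wells and -100% = no-enzyme wells; nearly all actives have a fitted effect of over 25% in size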
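AmpC (5.3 nM in the dispensed reagent) in 20 mM phosphate pH 7.0 with 0.01% (detergent screen) or 0.0001% Triton X-100 was preincubated with compounds for 15 min at room temperature. Nitrocefin was then added from an 800 uM solution, and hydrolysis was followed at 480 nm.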
Shiga inhibitor – Shiga toxin inhibition | Vero cells, Shiga toxin protein synthesis inhibition reporter | inhibition, % at 38.7 µM | 9.2% of 290,000 active | AID 2315; in the data active = inhibition mostly above about 28%, no sharp cut-off; inactive = mostly below about 43%; note: 0% is about no effect
Starred values were filed as active, the others as inactive; ? = inconclusive; nt = no result given; [ ] = another dose, or the depositor's remark. Many of the other results were omitted from the sample, so hits are more common in it than they were. Unless noted, calls come from the whole dose curve; as a rule, active = well fitted curve in the direction sought with a large enough effect; inconclusive = small, poorly fitted or top-dose-only effect, or another doubt; inactive = no such curve, though single readings can be large; an effect the other way counts as inactive or inconclusive.

SMILES	AMA1-RON2 inh	AmpC no deterg	SARS PLP yeast	CHX counter	AmpC detergent	Shiga inhibitor
O=C(COC(=O)c1ccc(OC(F)F)cc1)NCCNC(=O)COC(=O)c1ccc(OC(F)F)cc1	30%	38%	-2%	-2	1%	-22
O=C(Cn1nc(-c2nn(CC(=O)c3ccccc3)c3[n+]2CCCCC3)[n+]2c1CCCCC2)c1ccccc1	-4%	48%	0%	-1	-1%	3
O=C(c1cc(-c2ccc(Cl)cc2Cl)on1)N1CCN(C(=O)c2ccco2)CC1	-30%	160%	-22%	6	?	62
C=CCOc1ccc(/C(CC)=N/O)c(OC)c1	-7%	-24%	-4%	13*	-11%	27
Cc1ccc(Cn2ncc(Cl)c(Cl)c2=O)cc1	2%	-24%	-21%	11	-9%	38
CCCOC(=O)c1ccc(NC(=O)/C=C/c2cccs2)cc1	6%	-24%	-81%	33*	-20%	73*
CC(C)CC(c1nnnn1C1CCCCC1)N1CCN(c2ncccn2)CC1 (configuration not stated)	-11%	-5%	15%	-5	11%	21
CN(C)S(=O)(=O)N1CCc2ccc(NC(=O)c3ccccc3Cl)cc2C1	-9%	-29%	3%	11*	-10%	14
COc1ccc2nc(NCc3cccnc3)sc2c1	-2%	-3%	1%	22*	-10%	49*
COc1ccc(/C=N\Nc2ccccn2)c(OC)c1	28%	-18%	0%	39*	-21%	43
C[C@@H](C(=O)Nc1ccc2c(c1)OCCO2)n1nnc2ccccc2c1=O	-5%	-6%	1%	45*	-1%	107*
O=C1OC(C(=O)Nc2ccccc2)Cc2ccccc21 (configuration not stated)	0%	-22%	1%	41*	?	64*
O=C(Cn1nc(Cl)nc1Cl)c1ccc(F)cc1	4%	-5%	-1%	9	-9%	-7
C[C@H](NC(=O)[C@@H]1CSC2c3ccccc3C(=O)N21)C(=O)NCCc1ccccc1 (some centres not stated)	-2%	15%	19%	43*	-6%	51*
COc1ccc(NC(=S)NC2CC3CCC2C3)c(OC)c1 (configuration not stated)	11%	-24%	1%	7	-7%	5
Cn1c(=O)c2c(nc(NCc3cccnc3)n2Cc2cccc(C(F)(F)F)c2)n(C)c1=O	0%	72%	-2%	-2	?	-20
CCCN(CC(=O)Nc1cc(Cl)ccc1Cl)C(=O)/C=C/c1ccco1	11%[2.32 µM]	-3%	18%	55*	5%	126*
CCCC(=O)NC(Nc1cccc(C(F)(F)F)c1)C(Cl)(Cl)Cl (configuration not stated)	21%	-22%	-6%	1	-4%	-8
COc1ccc(N=C2C(=Nc3ccc(OC)cc3)N(c3ccc(OC)cc3)C(=S)N2c2ccccc2)cc1	-12%	-31%	14%	60*	-4%	70*
O=C1c2ccc(-c3ccc(F)cc3OCc3ccccc3)cc2S(=O)(=O)c2cccc(C(=O)N3CCN(c4ncc(Cl)cc4Cl)CC3)c21	-1%	-39%	1%	nt	nt	nt
CC1(C)CC(=O)C(C(N)=NC(=O)c2ccc([N+](=O)[O-])cc2)=C(O)C1	17%	-13%	2%	18*	1%	62
CCn1ncc(Cl)c1C(=O)Nc1ccc2c(c1)CCC2	nt	-4%	-1%	37*	-9%	134*
COc1cccc(Sc2nc(-c3ccccc3)ncc2S(C)(=O)=O)c1	-4%	-1%	-1%	31*	-18%	50*
CCOC(=O)c1sc(Nc2nc3ccc(OC)cc3s2)cc1C	-18%	-42%	-53%	41*	3%	74*
O=C(c1ccc(NC(=O)C2(c3ccccc3)CCCC2)cc1)N1CCOCC1	-14%	86%	0%	-1	10%	-6
SMILES	AMA1-RON2 inh	AmpC no deterg	SARS PLP yeast	CHX counter	AmpC detergent	Shiga inhibitor
COc1ccccc1CN1CN(S(=O)(=O)c2ccccc2)c2nc3ccccc3nc21	17%	-28%	4%	31*	3%	110*
Cc1ccc(C(=O)N/N=C\C2CC=CCC2)cc1[N+](=O)[O-] (configuration not stated)	47%	-34%	-4%	8	2%	-5
CCOc1cc(CNc2ccc3c(c2)CCC3)ccc1OC	nt	-8%	7%	35*	-13%	66
CCOC(=O)c1[nH]c(C)c(C(=O)OCC)c1C	-10%	-2%	-7%	65*	-3%	138*
c1ccc(C(Cc2nc(-c3cccnc3)no2)c2ccccc2)cc1	63%	26%	-5%	-1	1%	9
COc1ccc(C(=O)CC(c2ccc(OC)c(OC)c2)c2c(O)c3ccccc3oc2=O)cc1OC (configuration not stated)	1%	nt	nt	nt	nt	nt
CCOC(=O)C1(Cc2cccc(OC)c2)CCCN(Cc2cnn(C)c2)C1 (configuration not stated)	14%	2%	0%	1	-6%	-10
COc1cccc(-c2nc(-c3ccc(Br)o3)no2)c1	4%	-5%	2%	54*	-8%	108*
COc1ccc(/C=N/NC(=O)c2ccc3c(c2)OCO3)cc1	-4%	-25%	1%	27*	0%	102*
COc1ccc([C@@H]2CC(=O)c3c(O)cc(O[C@@H]4OC(CO[C@@H]5OC(C)[C@H](O)[C@@H](O)[C@H]5O)[C@@H](O)[C@H](O)[C@H]4O)cc3O2)cc1O (some centres not stated)	-1%	-6%	2%	nt	nt	nt
COc1ccc(/C=C2/C(=O)N(c3c(F)c(F)c(F)c(F)c3F)N=C2C)cc1	-10%	-37%	6%	20*	?	nt
CCC(C(=O)OC)n1cnc2c(nnn2-c2cccc(OC)c2)c1=O (configuration not stated)	-8%	-15%	-1%	16*	1%	38
O=c1cc(-c2ccccc2)n2c(SCc3ccc(Cl)cc3)nnc2[nH]1	nt	nt	nt	nt	-1%	nt
NC(=O)c1ccc(NC(=O)C2COc3ccccc3O2)cc1 (configuration not stated)	-2%	-22%	7%	-2	-9%	-2
Cn1c(=O)c2c(nc(N3CCN(Cc4ccccc4)CC3)n2CC(=O)c2ccccc2)n(C)c1=O	10%	nt	nt	nt	nt	nt
O=C(CCNC(=O)c1ccco1)Nc1ccc(Cl)cc1	13%	-19%	-1%	9	1%	-16
CCC(C)N1CC23C=CC(O2)C(C(=O)OC)C3C1=O (configuration not stated)	-2%	22µM*	0%	7	2%	7
NC(=O)c1ccc(NC(=O)COC(=O)c2ccc3ccccc3n2)cc1	-14%	-14%	-2%	nt	nt	nt
Cc1nnc(SCC(=O)NCc2ccco2)n1-c1ccc(F)cc1	25%	6%	10%	3	2%	32
CCN(CC)CCN(C(=O)CN1C(=O)CCC1=O)c1nc2cc3c(cc2s1)OCO3	3%	3%	-2%	15	-1%	15
COc1cc(OC)cc(C(=O)Nc2cccc(C(C)=O)c2)c1	4%	-6%	0%	25*	-3%	48*
Cn1cnnc1Sc1cc(N2CCN(S(=O)(=O)c3ccc4ccccc4c3)CC2)ccc1[N+](=O)[O-]	-16%	-1%	16%	11*	?	26
O=C1NCCCC1C(=O)N/N=C/c1cccc(O)c1 (configuration not stated)	10%	-9%	3%	-2	?	8
COc1cc(OC)c(NC(=O)C(Cc2ccccc2)NS(=O)(=O)c2cccc3nsnc23)cc1Cl (configuration not stated)	nt	nt	nt	nt	-6%	nt
